According to PubChem BioAssay (NCI):
This is part of a sample that, as a whole, favours compounds with a hit. Of some 83,000 tested, about 20% had one in any assay.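 How to read the values: 0–100, growth inhibition (40 = 60% inhibited); 0, no net growth; -100 to 0, cell death (-40 = 40% of starting cells died; -100 = all dead).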 Activity calls are given as the source filed them. Rule for the calls: active = growth percent below 10; inactive = the rest.

How the values were obtained:
Test in all cases: NCI-60 one-dose screen, 48 h (100 = growth as untreated, 0 = no growth, -100 = all killed)
Conditions in all cases: 10 µM unless noted
DU-145 prostate = test system: DU-145 prostate
K-562 leukemia = test system: K-562 leukemia
MALME-3M melanoma = test system: MALME-3M melanoma
MDA-MB-231 breast = test system: MDA-MB-231 breast
RXF 393 renal = test system: RXF 393 renal
SF-268 CNS = test system: SF-268 CNS
SF-295 CNS = test system: SF-295 CNS
SF-539 CNS = test system: SF-539 CNS
UACC-257 melanoma = test system: UACC-257 melanoma
M14 melanoma = test system: M14 melanoma
HCT-15 colon = test system: HCT-15 colon
HT29 colon = test system: HT29 colon
SNB-19 CNS = test system: SNB-19 CNS
U251 CNS = test system: U251 CNS
PC-3 prostate = test system: PC-3 prostate
SK-MEL-5 melanoma = test system: SK-MEL-5 melanoma
UACC-62 melanoma = test system: UACC-62 melanoma
SK-MEL-28 melanoma = test system: SK-MEL-28 melanoma
LOX IMVI melanoma = test system: LOX IMVI melanoma
SNB-75 CNS = test system: SNB-75 CNS

Measured: growth

O=C(CSc1nc2ccc([N+](=O)[O-])cc2[nH]1)Nc1ccc(F)c(Cl)c1
active: MALME-3M melanoma -5.67% | PC-3 prostate 8.99% | SK-MEL-5 melanoma -10.8% | UACC-62 melanoma 5.92%
inactive: DU-145 prostate 32.2% | K-562 leukemia 11.9% | MDA-MB-231 breast 30.8% | RXF 393 renal 29.7% | SF-268 CNS 23.8% | SF-295 CNS 18.1% | SF-539 CNS 35% | UACC-257 melanoma 10.5% | M14 melanoma 25.4% | HCT-15 colon 18.5% | HT29 colon 14.4% | SNB-19 CNS 11.6% | U251 CNS 11.6% | SK-MEL-28 melanoma 22%

N#C/C(C(=O)c1ccccc1)=C1/C(=O)Nc2ccc(F)cc21
inactive: DU-145 prostate 110% | K-562 leukemia 110% | MALME-3M melanoma 104% | MDA-MB-231 breast 92.2% | RXF 393 renal 127% | SF-268 CNS 101% | SF-295 CNS 102% | SF-539 CNS 96.9% | UACC-257 melanoma 103% | M14 melanoma 104% | HCT-15 colon 106% | HT29 colon 116% | SNB-19 CNS 98.4% | U251 CNS 104% | PC-3 prostate 93.3% | SK-MEL-5 melanoma 103% | UACC-62 melanoma 92.7% | LOX IMVI melanoma 100% | SK-MEL-28 melanoma 108%

CC1(C)CC[C@]2(C(=O)O)CC[C@]3(C)C(=CC[C@@H]4[C@@]5(C)C/C(=C/c6cccnc6)[C@H](O)C(C)(C)[C@@H]5CC[C@]43C)[C@@H]2C1
active: DU-145 prostate 5.35% [100 µM] | K-562 leukemia 9.27% [100 µM] | MALME-3M melanoma -30.1% [100 µM] | MDA-MB-231 breast -24.3% [100 µM] | RXF 393 renal -37.4% [100 µM] | SF-295 CNS -7.25% [100 µM] | SF-539 CNS -26.8% [100 µM] | UACC-257 melanoma -8.97% [100 µM] | M14 melanoma 3.32% [100 µM] | HCT-15 colon -5.12% [100 µM] | HT29 colon -79.4% [100 µM] | U251 CNS -8.69% [100 µM] | PC-3 prostate 4.87% [100 µM] | SK-MEL-5 melanoma -77.1% [100 µM] | UACC-62 melanoma -56% [100 µM] | LOX IMVI melanoma -87.1% [100 µM] | SK-MEL-28 melanoma -35.3% [100 µM]
inactive: SF-268 CNS 22.4% [100 µM]

Cc1cnc([C@]23CC[C@@H](C)[C@H](C)[C@H]2C2=CC[C@@H]4[C@@]5(C)Cc6c([nH]c7ccccc67)C(C)(C)[C@@H]5CC[C@@]4(C)[C@]2(C)CC3)o1
inactive: DU-145 prostate 69.9% [100 µM] | K-562 leukemia 38.3% [100 µM] | MALME-3M melanoma 59.1% [100 µM] | MDA-MB-231 breast 38.3% [100 µM] | RXF 393 renal 101% [100 µM] | SF-268 CNS 36.1% [100 µM] | SF-295 CNS 31.7% [100 µM] | UACC-257 melanoma 61.5% [100 µM] | M14 melanoma 28.4% [100 µM] | HT29 colon 25.7% [100 µM] | SNB-75 CNS 62.4% [100 µM] | SNB-19 CNS 35.6% [100 µM] | U251 CNS 41.7% [100 µM] | PC-3 prostate 55.4% [100 µM] | SK-MEL-5 melanoma 29% [100 µM] | UACC-62 melanoma 24.4% [100 µM] | LOX IMVI melanoma 17.3% [100 µM] | SK-MEL-28 melanoma 20.3% [100 µM]
active: SF-539 CNS 6.53% [100 µM]

O=C(NCc1ccccc1)C(Cl)Cl
inactive: DU-145 prostate 110% | K-562 leukemia 108% | MALME-3M melanoma 101% | MDA-MB-231 breast 102% | RXF 393 renal 107% | SF-268 CNS 99.7% | SF-295 CNS 95.7% | SF-539 CNS 97.4% | UACC-257 melanoma 102% | M14 melanoma 101% | HCT-15 colon 98.2% | HT29 colon 99.2% | SNB-19 CNS 96.7% | PC-3 prostate 101% | SK-MEL-5 melanoma 101% | UACC-62 melanoma 93.1% | LOX IMVI melanoma 101% | SK-MEL-28 melanoma 96.1%

CCN(CC)CCCCCCNc1cccc2cc(Br)cnc12
inactive: DU-145 prostate 91.4% | MALME-3M melanoma 47.9% | MDA-MB-231 breast 67.9% | RXF 393 renal 91% | SF-268 CNS 74.9% | SF-295 CNS 84.8% | SF-539 CNS 94.4% | UACC-257 melanoma 80.7% | M14 melanoma 50.1% | HCT-15 colon 84.7% | HT29 colon 16.9% | SNB-19 CNS 107% | PC-3 prostate 54.2% | SK-MEL-5 melanoma 94.7% | UACC-62 melanoma 113% | LOX IMVI melanoma 69.3% | SK-MEL-28 melanoma 108%
active: K-562 leukemia -27.8%

COC(=O)c1cc2c(=O)[nH]cc3c2c(n1)CCC3
inactive: DU-145 prostate 116% | K-562 leukemia 99.3% | MALME-3M melanoma 99.3% | MDA-MB-231 breast 106% | RXF 393 renal 100% | SF-268 CNS 100% | SF-295 CNS 112% | SF-539 CNS 97.3% | UACC-257 melanoma 102% | M14 melanoma 104% | HCT-15 colon 113% | HT29 colon 105% | SNB-19 CNS 96.2% | U251 CNS 103% | PC-3 prostate 93.6% | SK-MEL-5 melanoma 104% | UACC-62 melanoma 107% | LOX IMVI melanoma 104% | SK-MEL-28 melanoma 105%

CCOc1ccc2sc(NS(=O)(=O)c3ccc(N)cc3)nc2c1
inactive: DU-145 prostate 119% | K-562 leukemia 103% | MALME-3M melanoma 118% | MDA-MB-231 breast 106% | RXF 393 renal 104% | SF-268 CNS 110% | SF-295 CNS 109% | SF-539 CNS 99.5% | UACC-257 melanoma 111% | M14 melanoma 109% | HCT-15 colon 107% | HT29 colon 109% | SNB-19 CNS 103% | PC-3 prostate 119% | SK-MEL-5 melanoma 106% | UACC-62 melanoma 93% | LOX IMVI melanoma 105% | SK-MEL-28 melanoma 117%

COc1cc2c(c(OC)c1)C1c3cc(OC)ccc3NC(=O)N1CC2 (configuration not stated)
inactive: DU-145 prostate 102% | K-562 leukemia 30.8% | MALME-3M melanoma 75.5% | MDA-MB-231 breast 66.5% | RXF 393 renal 98.2% | SF-268 CNS 80.4% | SF-295 CNS 74% | SF-539 CNS 85.1% | UACC-257 melanoma 90.8% | M14 melanoma 59.4% | HCT-15 colon 49.7% | HT29 colon 32.3% | SNB-19 CNS 87.5% | U251 CNS 74.9% | PC-3 prostate 77.7% | SK-MEL-5 melanoma 82.2% | UACC-62 melanoma 66% | LOX IMVI melanoma 89.7% | SK-MEL-28 melanoma 88.9%

O=C(NCCCNC(=O)OCc1ccc2c(Br)cc(Br)c(O)c2n1)OCc1ccc2c(Br)cc(Br)c(O)c2n1
inactive: SF-268 CNS 10.3% | SF-295 CNS 20% | SNB-19 CNS 44.6%
active: DU-145 prostate -80.8% | K-562 leukemia 3.3% | MALME-3M melanoma -87.8% | MDA-MB-231 breast -68.5% | RXF 393 renal -93.3% | SF-539 CNS -96.8% | UACC-257 melanoma -37.5% | M14 melanoma -65.8% | HT29 colon -73% | SNB-75 CNS -87.6% | U251 CNS -70.4% | PC-3 prostate -25.5% | SK-MEL-5 melanoma -77.7% | UACC-62 melanoma -87.1% | LOX IMVI melanoma -92% | SK-MEL-28 melanoma -75.9%

COc1ccc(C(=O)c2nccc3cc(OC)c(OC)cc23)cc1OC
active: UACC-257 melanoma -11.2%
inactive: DU-145 prostate 104% | K-562 leukemia 103% | MALME-3M melanoma 103% | MDA-MB-231 breast 85% | RXF 393 renal 99.4% | SF-268 CNS 89.3% | SF-295 CNS 92.6% | SF-539 CNS 94.3% | M14 melanoma 89.3% | HT29 colon 113% | SNB-75 CNS 89.5% | U251 CNS 98.6% | PC-3 prostate 95.9% | SK-MEL-5 melanoma 99.6% | UACC-62 melanoma 96.4% | LOX IMVI melanoma 93.3% | SK-MEL-28 melanoma 90.7%

CCCCCCSc1ncnc2nc[nH]c12
inactive: DU-145 prostate 95% | K-562 leukemia 70.7% | MALME-3M melanoma 102% | MDA-MB-231 breast 96.8% | RXF 393 renal 78.1% | SF-268 CNS 96.3% | SF-295 CNS 88.8% | SF-539 CNS 87.4% | UACC-257 melanoma 91.4% | M14 melanoma 97% | HT29 colon 103% | SNB-75 CNS 91.2% | SNB-19 CNS 86.2% | U251 CNS 90.1% | PC-3 prostate 85.2% | SK-MEL-5 melanoma 94% | UACC-62 melanoma 77% | LOX IMVI melanoma 80.1% | SK-MEL-28 melanoma 101%

COc1ccc(NC(=S)NNc2ccc(-c3ccc(OC)c(OC)c3)nn2)cc1
inactive: DU-145 prostate 107% | K-562 leukemia 104% | MALME-3M melanoma 112% | MDA-MB-231 breast 96.1% | RXF 393 renal 120% | SF-268 CNS 92.9% | SF-295 CNS 101% | SF-539 CNS 97.6% | UACC-257 melanoma 103% | M14 melanoma 99.2% | HT29 colon 109% | SNB-75 CNS 74.4% | U251 CNS 76.6% | PC-3 prostate 104% | SK-MEL-5 melanoma 101% | UACC-62 melanoma 102% | LOX IMVI melanoma 97.8% | SK-MEL-28 melanoma 113%

CS(=O)(=O)c1cccnn1
inactive: DU-145 prostate 97.6% | K-562 leukemia 84.3% | MALME-3M melanoma 88.8% | MDA-MB-231 breast 102% | RXF 393 renal 102% | SF-268 CNS 98.8% | SF-295 CNS 112% | SF-539 CNS 82% | UACC-257 melanoma 108% | M14 melanoma 103% | HT29 colon 89.7% | SNB-75 CNS 48.9% | SNB-19 CNS 102% | PC-3 prostate 95.6% | SK-MEL-5 melanoma 92.9% | UACC-62 melanoma 90.7% | LOX IMVI melanoma 85.2% | SK-MEL-28 melanoma 117%

N#CC1C(=O)NC(c2ccccc2[N+](=O)[O-])c2sc3c(F)cccc3c21 (configuration not stated)
active: UACC-257 melanoma -37.3% | UACC-62 melanoma 9.47%
inactive: DU-145 prostate 89.9% | K-562 leukemia 35.9% | MALME-3M melanoma 74.7% | MDA-MB-231 breast 75.6% | RXF 393 renal 69.9% | SF-268 CNS 86.7% | SF-295 CNS 20.8% | SF-539 CNS 85.7% | M14 melanoma 92.7% | HT29 colon 85.3% | SNB-75 CNS 82.6% | SNB-19 CNS 70.8% | U251 CNS 42.6% | PC-3 prostate 80% | SK-MEL-5 melanoma 75.2% | LOX IMVI melanoma 91.4% | SK-MEL-28 melanoma 111%
